# Active and inactive are the calls of the source.
# Key:
# [1] = E. coli DRC41 culture turbidity changes, primary screen, E. coli filamentation inducer project, strain DRC41, OD650, 48 h (AID 1152);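 note: E. coli MC1000 strain DRC41 lacking acrAB efflux pump and sulA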; conditions: E. coli DRC41 (acrAB sulA), higher = more signal, called active from +8 up or from −8 down
# [2] = small-molecule binders of probe aLefty1, primary screen, biochemical, small-molecule microarray, 635/667 nm fluorescence (AID 1153); conditions: higher = more signal;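 note: score merges spot fluorescence with signal-to-noise ratio from the scanned slide images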
# [3] = PSAC antagonists in infected red cells, primary screen, cell-based, P. falciparum Indochina, OD700, 1 h (AID 1154); conditions: P. falciparum Indochina infected RBC osmotic lysis, higher = more signal, called active from +8 up or from −8 down
# [4] = PSAC antagonists in infected red cells, primary screen, cell-based, P. falciparum Indochina, OD700, 2 h (AID 1155);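 note: lysis reports solute entry through the parasite surface anion channel PSAC; channel blockers reduce lysis of infected cells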; conditions: P. falciparum Indochina infected erythrocytes, osmotic lysis OD700; higher = more signal, called active from +8 up or from −8 down
# [5] = osmotic lysis modulators in infected erythrocytes, primary screen, PSAC antagonist project, cell-based, P. falciparum Indochina, OD700, 3 h (AID 1156); conditions: higher = more signal, called active from +8 up or from −8 down
# [6] = PSAC antagonists in infected red cells, primary screen, cell-based, P. falciparum Indochina, OD700, 18 h (AID 1157); conditions: P. falciparum Indochina infected erythrocytes, osmotic lysis OD700, 18 h; higher = more signal, called active from +8 up or from −8 down
# [7] = modulators of S6 phosphorylation in cells, primary screen, cell-based, A549, cytoblot, luminescence, serum-stimulated (AID 1158); conditions: A549 phospho-S6 cytoblot, 5 h, higher = more signal;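 note: serum-stimulated A549 lung adenocarcinoma cells; signal is phosphorylated S6 detected by cytoblot immunostaining with HRP secondary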
# [8] = target: NADPH oxidase 2 (Homo sapiens) (UniProt P04839); test: NOX2-dependent H2O2 signal modulators, primary screen, NOX inhibitor project, cell-based, HEK293-NOX2, PMA-stimulated, Amplex Red fluorescence (AID 1159); conditions: 45 min, higher = more signal, called active from +8 up or from −8 down; note: test concentration not given here
# [9] = target: NADPH oxidase 4 (Homo sapiens) (UniProt Q9NPH5); test: NOX4-dependent H2O2 signal modulators, primary screen, NOX inhibitor project, cell-based, HEK293-NOX4, tetracycline-induced, Amplex Red fluorescence (AID 1160); conditions: 45 min, higher = more signal, called active from +8 up or from −8 down
# [10] = target: NADPH oxidase 5 (Homo sapiens) (UniProt Q96PH1); test: NOX5-dependent H2O2 signal modulators, primary screen, NOX inhibitor project, cell-based, HEK293-NOX5, Amplex Red fluorescence (AID 1161); conditions: HEK293-NOX5, ionomycin, 45 min, higher = more signal
# [11] = A549 cell viability effects, profiling panel, calcein-AM fluorescence, 48 h, basal (AID 1162); conditions: higher = more signal; note: test concentration not given here
# [12] = adipocyte viability effects, profiling panel, cell-based, 3T3-L1 adipocytes, calcein-AM fluorescence, 48 h, basal (AID 1163); conditions: 3T3-L1 adipocytes viability, higher = more signal; note: test concentration not given here
# [13] = HepG2 cell viability effects, profiling panel, calcein-AM fluorescence, 48 h, basal (AID 1164); conditions: higher = more signal; note: test concentration not given here
# [14] = MM1S cell viability effects, profiling panel, calcein-AM fluorescence, 48 h, basal (AID 1165); conditions: higher = more signal;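 note: viability of MM1S multiple myeloma cells under basal unstimulated conditions; test concentration not given here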
# [15] = basal RPMI8226 viability, no added stimulus, profiling panel, cell-based, calcein-AM fluorescence, 48 h, PK04 Diversity Set (AID 1166); conditions: RPMI8226 myeloma viability, higher = more signal;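 note: cells grown under basal conditions without added stimulus; test concentration not given here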
# [16] = basal HepG2 mitochondrial membrane potential changes, profiling panel, cell-based, JC-1 fluorescence, 24 h, 100 nL compound (AID 1167); conditions: higher = more signal; note: test concentration not given here
# [17] = basal 3T3-L1 adipocyte mitochondrial potential changes, profiling panel, cell-based, JC-1 fluorescence, 3T3-L1 adipocytes, 24 h, 100 nL compound (AID 1168); conditions: JC-1 mitochondrial fluorescence, higher = more signal, called active from +8 up or from −8 down; note: test concentration not given here
# [18] = basal RPMI8226 mitochondrial membrane potential changes, profiling panel, cell-based, JC-1 fluorescence, 24 h, 100 nL compound (AID 1169); conditions: RPMI8226 myeloma, JC-1 mitochondrial potential fluorescence, higher = more signal; note: test concentration not given here
# [19] = basal MM1S mitochondrial membrane potential changes, profiling panel, cell-based, JC-1 fluorescence, 24 h, 100 nL compound (AID 1170); conditions: higher = more signal; note: test concentration not given here
# [20] = A549 lung cancer cell viability effects, profiling panel, resazurin fluorescence, 24 h, PK04 Diversity Set (AID 1171); conditions: higher = more signal, called active from +8 up or from −8 down; note: test concentration not given here
# NADPH oxidase 5 (Homo sapiens), sequence (Q96PH1 whole entry, looked up): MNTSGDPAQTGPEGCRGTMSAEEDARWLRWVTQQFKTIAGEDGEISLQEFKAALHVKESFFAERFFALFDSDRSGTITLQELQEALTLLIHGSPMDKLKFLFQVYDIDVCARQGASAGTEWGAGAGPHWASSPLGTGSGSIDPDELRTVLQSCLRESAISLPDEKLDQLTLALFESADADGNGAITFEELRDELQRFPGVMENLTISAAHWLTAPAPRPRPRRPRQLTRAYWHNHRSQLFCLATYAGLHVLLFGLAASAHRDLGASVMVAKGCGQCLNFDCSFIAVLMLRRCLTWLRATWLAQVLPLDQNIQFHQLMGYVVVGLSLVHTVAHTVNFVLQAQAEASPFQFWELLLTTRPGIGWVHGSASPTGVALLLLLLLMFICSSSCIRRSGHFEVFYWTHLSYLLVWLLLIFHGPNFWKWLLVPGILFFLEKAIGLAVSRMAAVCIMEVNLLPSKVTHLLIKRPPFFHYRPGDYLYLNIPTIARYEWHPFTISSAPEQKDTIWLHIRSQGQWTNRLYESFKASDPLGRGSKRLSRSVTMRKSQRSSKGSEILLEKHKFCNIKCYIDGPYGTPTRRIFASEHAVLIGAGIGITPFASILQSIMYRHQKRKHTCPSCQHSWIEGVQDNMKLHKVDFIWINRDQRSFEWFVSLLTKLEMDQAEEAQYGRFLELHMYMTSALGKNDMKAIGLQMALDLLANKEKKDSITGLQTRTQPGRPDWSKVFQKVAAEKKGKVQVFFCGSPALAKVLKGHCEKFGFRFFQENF
# NADPH oxidase 4 (Homo sapiens), sequence (Q9NPH5 whole entry, looked up): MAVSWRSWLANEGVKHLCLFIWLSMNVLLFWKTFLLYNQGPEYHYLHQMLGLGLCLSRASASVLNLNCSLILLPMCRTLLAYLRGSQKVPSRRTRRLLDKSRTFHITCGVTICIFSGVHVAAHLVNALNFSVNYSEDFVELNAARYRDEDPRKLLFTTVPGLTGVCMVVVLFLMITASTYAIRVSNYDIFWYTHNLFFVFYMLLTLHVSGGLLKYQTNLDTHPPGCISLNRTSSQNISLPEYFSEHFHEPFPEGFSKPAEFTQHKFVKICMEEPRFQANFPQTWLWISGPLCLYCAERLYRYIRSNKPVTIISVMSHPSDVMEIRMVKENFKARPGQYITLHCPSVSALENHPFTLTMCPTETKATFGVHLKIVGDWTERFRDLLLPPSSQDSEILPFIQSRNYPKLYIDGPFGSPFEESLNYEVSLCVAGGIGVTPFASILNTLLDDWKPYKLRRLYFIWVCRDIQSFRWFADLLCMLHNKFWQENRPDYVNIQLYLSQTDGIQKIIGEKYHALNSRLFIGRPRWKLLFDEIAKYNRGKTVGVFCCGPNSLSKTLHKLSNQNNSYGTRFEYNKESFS
# NADPH oxidase 2 (Homo sapiens), sequence (P04839 whole entry, looked up): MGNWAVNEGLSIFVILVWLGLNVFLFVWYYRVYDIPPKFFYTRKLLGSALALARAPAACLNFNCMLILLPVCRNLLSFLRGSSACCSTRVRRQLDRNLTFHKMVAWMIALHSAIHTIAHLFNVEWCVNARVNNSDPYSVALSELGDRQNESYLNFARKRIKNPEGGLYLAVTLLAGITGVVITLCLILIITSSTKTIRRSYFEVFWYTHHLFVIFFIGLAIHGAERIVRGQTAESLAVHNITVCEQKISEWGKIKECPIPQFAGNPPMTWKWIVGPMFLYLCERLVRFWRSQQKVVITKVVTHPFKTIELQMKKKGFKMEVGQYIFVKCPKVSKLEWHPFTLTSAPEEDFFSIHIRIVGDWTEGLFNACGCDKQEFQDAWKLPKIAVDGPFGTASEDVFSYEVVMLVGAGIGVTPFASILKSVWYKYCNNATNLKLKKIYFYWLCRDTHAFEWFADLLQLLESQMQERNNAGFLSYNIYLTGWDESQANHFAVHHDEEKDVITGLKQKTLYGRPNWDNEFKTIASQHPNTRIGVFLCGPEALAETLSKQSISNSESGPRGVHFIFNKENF
SMILES,z-score [1],composite z-score [2],z-score [3],z-score [4],z-score [5],z-score [6],z-score [7],z-score [8],z-score [9],z-score [10],z-score [11],z-score [12],z-score [13],z-score [14],z-score [15],z-score [16],z-score [17],z-score [18],z-score [19],z-score [20]
C[C@@]1([C@@H](NC(=O)c2ccccc2)c2ccc(-c3ccccc3)cc2)C[C@H]1C1CCCCC1,-2.22 (inactive),0.476,-0.118 (inactive),0.28 (inactive),0.833 (inactive),0.888 (inactive),0.994,-0.658 (inactive),-1.06 (inactive),-0.782,-1.35,-0.502,-0.687,-0.646,-1.28,-0.964,-1.22 (inactive),0.318,-0.308,-1.2 (inactive)
Cc1ccc(C(C)CC(O)C2C=CC3C(=O)N(C)C(=O)C3N2NC(=O)OC(C)(C)C)o1 (stereo not given),-0.502 (inactive),0.196,-0.205 (inactive),0.562 (inactive),-0.168 (inactive),0.435 (inactive),-0.497,0.347 (inactive),-0.202 (inactive),-0.701,0.987,-0.515,0.917,-0.193,-0.883,-0.768,-0.632 (inactive),-0.876,-0.357,0.543 (inactive)
COc1ccc(C(O)C2C=CC3C(=O)NC(=O)C3N2Nc2ccccn2)c2ccccc12 (stereo not given),-1.07 (inactive),-0.0625,0.496 (inactive),0.437 (inactive),-0.139 (inactive),0.977 (inactive),-0.841,-0.387 (inactive),-3.5 (inactive),-2.08,0.606,-1.17,0.384,-0.178,0.384,-1.11,0.296 (inactive),-0.905,-0.143,-0.703 (inactive)
C=CCNC(=O)[C@H]1[C@@H]2C(=O)O[C@@H](c3ccccc3)[C@@H](c3ccccc3)N2[C@@H](c2ccc(OCCO)cc2)[C@]12C(=O)Nc1ccc(C#CC3=CCCCC3)cc12,0.951 (inactive),-0.101,2.36 (inactive),1.66 (inactive),-1.04 (inactive),1.4 (inactive),-0.571,1.24 (inactive),-1.05 (inactive),1.02,-1.03,1.66,-1.17,-1.99,-3.64,-1.43,2.5 (inactive),-1.13,-1.32,-0.829 (inactive)
O=C1c2ccccc2[C@@]2(Cc3ccccc3N(CC(F)(F)F)C2=O)[C@H](c2ccc(CO)cc2)N1Cc1ccccc1Cl,0.606 (inactive),-0.677,0.902 (inactive),0.638 (inactive),0.955 (inactive),0.5 (inactive),0.258,0.0997 (inactive),-0.991 (inactive),-0.826,0.609,0.889,-0.0395,-0.354,-0.936,-0.0535,-0.483 (inactive),-0.131,0.165,-0.142 (inactive)
CC[C@@H]1C=C(C(=O)O)[C@H](c2ccco2)N1S(=O)(=O)c1ccc(C)cc1,-0.0046 (inactive),-0.148,1.96 (inactive),1.37 (inactive),-0.0701 (inactive),0.953 (inactive),0.123,0.152 (inactive),-0.589 (inactive),-0.764,-0.364,-0.538,0.186,-0.019,-0.29,-0.0247,-1.25 (inactive),0.604,-1.26,-0.68 (inactive)
Cc1ccc(S[C@]2(C(=O)NCC(C)C)CC(=O)N(Cc3cc(C(F)(F)F)cc(C(F)(F)F)c3)[C@@H]2c2ccc(CO)cc2I)cc1,-0.336 (inactive),0.12,2.53 (inactive),-0.449 (inactive),0.767 (inactive),0.278 (inactive),-0.301,2.07 (inactive),-1.39 (inactive),-0.95,-0.431,0.299,-0.588,-3.16,-2.29,-0.523,-0.3 (inactive),-0.39,-1.01,-0.227 (inactive)
C=C(COC)/C(=C/C[C@@H](OC(C)=O)c1ccc(OCCO)cc1)c1cc(C(=O)OC)ccc1OC,0.0977 (inactive),0.139,11.2 (active),1.87 (inactive),0.681 (inactive),0.601 (inactive),-0.0505,-0.0514 (inactive),-0.355 (inactive),-1.57,-0.534,-0.0502,-0.0182,-1.25,-0.648,0.592,-0.512 (inactive),-0.729,-0.723,0.916 (inactive)
C#CCN(CC1=CCCCC1)[C@H](c1ccccc1Br)[C@@H](O)Cc1ccccc1,1.5 (inactive),-0.0547,3.02 (inactive),0.849 (inactive),0.372 (inactive),0.109 (inactive),0.114,-0.456 (inactive),0.191 (inactive),-1.45,-0.101,0.109,0.455,-2.26,-4,-1.05,-0.352 (inactive),-1.08,-0.635,1.2 (inactive)

# Source: PubChem BioAssay
